Rows were chosen to be rich in hits. Some 3.9% of all compounds tested hit in one or more screens of this group.
ALOX15 inhib: qHTS Assay for Inhibitors of 15-hLO (15-human lipoxygenase) | Polyunsaturated fatty acid lipoxygenase ALOX15 (Homo sapiens), P16050 | purified 15hLO-1, xylenol orange hydroperoxide absorbance | Potency, µM (highest dose often 57.1 µM), hits mostly inhibitors | hit rate 1.4% among 74,000 | AID 887, 2007; also: nearly all actives have a fitted effect of over 55% in size
Target sequence (P16050 whole entry, looked up): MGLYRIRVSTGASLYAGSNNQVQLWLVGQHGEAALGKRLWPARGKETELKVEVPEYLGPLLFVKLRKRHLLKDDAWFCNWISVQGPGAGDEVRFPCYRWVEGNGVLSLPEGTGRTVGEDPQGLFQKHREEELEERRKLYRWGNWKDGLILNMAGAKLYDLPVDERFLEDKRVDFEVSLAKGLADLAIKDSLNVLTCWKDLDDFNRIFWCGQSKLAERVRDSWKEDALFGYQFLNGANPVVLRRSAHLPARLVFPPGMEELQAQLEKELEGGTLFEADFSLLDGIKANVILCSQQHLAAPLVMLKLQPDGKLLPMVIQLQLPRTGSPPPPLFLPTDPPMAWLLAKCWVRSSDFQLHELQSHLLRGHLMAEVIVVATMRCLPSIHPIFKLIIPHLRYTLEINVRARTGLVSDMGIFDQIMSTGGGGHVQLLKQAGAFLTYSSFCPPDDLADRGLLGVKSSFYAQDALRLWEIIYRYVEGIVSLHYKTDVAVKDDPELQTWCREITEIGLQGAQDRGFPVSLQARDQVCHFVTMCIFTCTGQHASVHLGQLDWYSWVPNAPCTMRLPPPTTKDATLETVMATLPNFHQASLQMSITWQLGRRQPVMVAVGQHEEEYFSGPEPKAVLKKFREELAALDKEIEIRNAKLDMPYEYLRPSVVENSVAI
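40 nM 15hLO-1 + cpd, 15 min RT; start w/ 50 uM AA (final), 6 min RT; stop/detect w/ 200 uM XO + 300 uM Fe(II) in 50 mM H2SO4, 30 min; A573/A405. Buffer 25 mM Hepes pH 7.5, 0.01% Triton X-100. No-enzyme wells as negative control.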
ERK AVP block: qHTS Assay for Inhibitors of the ERK Signaling Pathway using a Homogeneous Screening Assay | HEK293-V1b, vasopressin-stimulated pERK AlphaScreen | AID 995, 2007 | hit rate 0.99% among 72,000 | Potency, µM (top dose mostly 57.5 µM), usual class: inhibitors; also: nearly all actives have a fitted effect of over 55% in size
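qHTS, compounds titrated on V1b-expressing HEK293 cells. Preincubation 30 min at 37C, vasopressin 25 nM for 5 min, lysis 10 min, bead incubation 5 hr at room temperature.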
Tau filament bind: qHTS Assay for Tau Filament Binding; hit rate 2% among 71,000; AID 596, 2007; recombinant tau filaments, thioflavin S fluorescence, 15 h; filaments grown with octadecylsulfate alongside compound; Microtubule-associated protein tau (Homo sapiens), P10636; Potency, µM (top dose mostly 57.1 µM);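 also: actives lower thioflavin S fluorescence by blocking filaments or displacing dye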
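His-tagged recombinant human tau (exons 2, 3 and 10 included), 1 uM, was induced to fibrillize by 30 uM sodium octadecylsulfate with compound present. After 15 h at 37 C, thioflavine S fluorescence (ex 450, em 510 nm) was read.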
Casp7 inh: qHTS Assay for Allosteric/Competitive Inhibitors of Caspase-7. P55210. recombinant caspase-7, Ac-DEVD-AFC fluorescence rate. Potency, µM (highest dose often 57.5 µM), hits mostly inhibitors. hit rate 0.02% among 75,000. AID 889, 2007; active = well fitted inhibition curve with a large enough effect in the main read-out, with a control signal flat, not every such curve was filed as active; inconclusive = small, poorly fitted or top-dose-only effect, or a change in a side signal
Caspase-1 inhib: qHTS Assay for Allosteric/Competitive Inhibitors of Caspase-1 | P29466 | Caspase-1 enzyme, Ac-WEHD-AFC fluorogenic rate | Potency, µM (titrated, usually from 57.5 µM), actives largely listed as inhibitors | hit rate 0.03% among 75,000
tau ThS displ: Tau ThS binding assay; shares compounds with Tau filament bind; recombinant tau filaments, Thioflavin S fluorescence displacement; Potency, µM; hit rate 40% among 60; AID 911, 2007; calls by dose curve
aSyn ThS bind: Alpha-synuclein ThS binding assay; hit rate 40% among 60; recombinant alpha-synuclein fibrils, ThS fluorescence displacement; shares compounds with Tau filament bind; Potency, µM; calls by dose curve
Abeta ThS displ: Beta amyloid ThS binding assay | shares compounds with Tau filament bind | Abeta1-42 fibrillization, thioflavin S fluorescence, overnight 37 C | Potency, µM | hit rate 50% among 60 | AID 956, 2007; calls by dose curve
Numbers stand for hits; – = inactive; ? = inconclusive; · = no result given; [ ] = another dose, or the depositor's remark. Unless noted, calls follow the shape of the dose curve; as a rule, active = well fitted curve in the direction sought with a large enough effect; inconclusive = small, poorly fitted or top-dose-only effect, or another doubt; inactive = no such curve, though single readings can be large; an effect the other way counts as inactive or inconclusive.

SMILES	ALOX15 inhib	ERK AVP block	Tau filament bind	Casp7 inh	Caspase-1 inhib	tau ThS displ	aSyn ThS bind	Abeta ThS displ
COCc1cc(C)nc(SCC(=O)Nc2ccc3c(c2)OCO3)c1C#N	–	–	–	–	–	·	·	·
CC(C)(C(=O)O)c1ccc([C@@H](O)CCCN2CCC(C(O)(c3ccccc3)c3ccccc3)CC2)cc1	–	–	–	–	–	·	·	·
c1csc(CNc2nc3ccccc3n2CCN2CCOCC2)c1	–	–	–	–	–	·	·	·
COc1cc(O)c(C(=O)/C=C/c2ccc(OC)c(O)c2)c(OC)c1	?	?	·	–	–	·	·	·
CN(C)CCNC(=O)c1ccc(Cc2nc3ccccc3[nH]2)cc1	–	·	·	–	–	·	·	·
O=C1c2ccccc2-c2onc3ccc(NCCCn4ccnc4)c1c23	–	16µM	0.13µM	–	–	5.5µM	3.2µM	2.2µM
c1cc2c3c(cccc3c1)NC1(CCCCCC1)N2	–	–	2.5µM	–	–	?	6.3µM	2.2µM
Nc1ccc2nc(-c3ccc(Cl)cc3)[nH]c2c1	–	·	7.9µM	–	–	–	?	?
N#CCCN1CCN(C(=S)c2ccc(-c3cccc(Cl)c3)o2)CC1	–	?	3.98µM	–	–	·	·	·
COc1cccc(/C=c2\sc3nc(-c4cccs4)nn3c2=O)c1OC	–	–	–	–	–	·	·	·
CCN1CCN(c2nc3ccccc3nc2C(C#N)C(=O)OC2CCCCC2)CC1 (configuration not stated)	?	–	0.79µM	–	–	2.8µM	1.8µM	1.4µM
CN(C)Cc1ccccc1-c1nc(N2CCOCC2)c2ccccc2n1	–	–	–	–	–	·	·	·
COc1ncc2nc(C)c(=O)n(Cc3ccc(F)cc3)c2n1	–	–	–	–	–	·	·	·
CC1(C)CC(=O)C(C(=O)CCCCC(=O)C2C(=O)CC(C)(C)CC2=O)C(=O)C1	–	–	–	–	–	–	–	–
CC1=CS/C(=C(/C#N)C(=O)N2CCCCC2)N1c1ccccc1	–	–	–	–	–	·	·	·
CCCC(=O)Nc1cc(OC)c(OC)cc1C(=O)O	–	–	–	–	–	·	·	·
O=C(O)CCn1nnc(-c2cccs2)n1	–	–	–	–	–	·	·	·
Cc1cc(N2CCN(C3CCCC3)CC2)n2ncc(-c3ccccc3)c2n1	–	–	–	–	–	·	·	·
O=C(c1csnn1)N1CCC[C@@]2(CCN(c3ncccn3)C2)C1	–	–	–	–	–	·	·	·
CCOC(=O)C(C)Sc1nc(-c2ccco2)cc(C(F)(F)F)c1C#N (configuration not stated)	–	–	20µM	–	–	·	·	·
Cc1ccc(/C=N/c2sc3c(c2C#N)CCC3)s1	–	–	2.5µM	–	–	–	?	–
O=C1CCSc2cccc3cccc(c23)N1	–	–	–	–	–	·	·	·
C=CCOC(=O)C(C#N)c1nc2ccccc2nc1N1CCN(c2ccccc2OC)CC1 (configuration not stated)	–	?	2.5µM	–	–	4µM	1.4µM	1.1µM
Cn1cccc1C(=O)N1CCC2(CC1)CN(C(c1ccccc1)c1ccccc1)C2	–	–	–	–	–	·	·	·
Cc1ccc2nc(NC(=O)C3CCCN(S(=O)(=O)c4cccc5nsnc45)C3)sc2c1 (configuration not stated)	?	–	7.9µM	–	–	–	?	–
SMILES	ALOX15 inhib	ERK AVP block	Tau filament bind	Casp7 inh	Caspase-1 inhib	tau ThS displ	aSyn ThS bind	Abeta ThS displ
Cc1noc(C)c1-c1cc(N2CCNCC2)ncn1	–	–	–	–	–	·	·	·
Cc1cc(N)n2nc(-c3ccccc3)cc2n1	–	–	–	–	–	·	·	·
Cc1ccc2nc(NC(=O)C3CCN(S(=O)(=O)c4cccc5nsnc45)CC3)sc2c1	?	–	5µM	–	–	–	?	–
CC(N=Cc1cccc(O)c1O)c1ccccc1 (configuration not stated)	12.6µM	–	12.6µM	–	–	·	·	·
COc1ccc2nc(N=Nc3ccc(N(C)C)cc3)sc2c1	·	·	·	·	·	0.1µM	–	0.1µM
CN(C)c1ccc(C(=C2C=CC(=[N+](C)C)C=C2)c2ccc(N(C)C)cc2)cc1	–	10µM	0.13µM	–	–	0.18µM	0.15µM	0.15µM
Cc1ccc2nc(-c3ccc(N=Nc4cc(S(=O)(=O)O)c5ccccc5c4O)cc3)sc2c1S(=O)(=O)O	·	·	·	·	·	2.1µM	9.5µM	?
O=c1c2ccccc2sc2nc(C3CCCCC3)n(Cc3ccco3)c(=O)c12	–	–	10µM	–	–	·	·	·
COCCCn1c(=N)c(C(=O)NCC2CCCO2)cc2c(=O)n3cccc(C)c3nc21 (configuration not stated)	–	?	–	?	·	?	?	?
C[C@@H](CC(=O)O)[C@@H](N)C(=O)O	–	–	?	–	–	·	·	·
Cc1cc(C)c2nc(N3CCCC(C(=O)NCCN4CCOCC4)C3)sc2c1 (configuration not stated)	–	–	–	–	–	–	–	–
Cc1cccn2c(=O)c3cc(C(=O)NCCN4CCOCC4)c(=N)n(CCc4ccccc4)c3nc12	–	–	0.5µM	?	·	–	?	–
Nc1ccccc1NC(=O)c1ccccc1	–	–	–	–	–	–	–	–
Cc1ccccc1Cn1ccc(NC(=O)c2cnn3c(C(F)(F)F)cc(-c4ccco4)nc23)n1	–	?	2.5µM	–	–	?	2.6µM	6.7µM
O=C(O)/C=C/C(=O)O	–	–	–	–	–	·	·	·
O=C(O)c1ccccc1NS(=O)(=O)c1cccc2ccccc12	–	·	·	–	–	·	·	·
O=C(C1CCCN(S(=O)(=O)c2cccc3nonc23)C1)N1CCC(Cc2ccccc2)CC1 (configuration not stated)	?	–	3.2µM	–	–	?	–	–

Screening results as filed in PubChem BioAssay.
